{
  "source": "PubChem BioAssay AID1626",
  "about": "(SRMLSC, 2009)",
  "note": "The campaign covered roughly 220,000 compounds. About 2,000 (0.91%) were called active. About 2% were inconclusive and are not listed. No stated cut-off is given here; in the data, inconclusive means inhibition above about 80% without an active follow-up result; inactive means below that; test concentration not stated here. Only a sample is shown. Potency and affinity values are given separately.",
  "data": [
    {"assay": "M. tuberculosis H37Rv growth inhibitors, H37Rv strain (AID 1626);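 further: bacteria incubated seven days before Alamar blue readout; 0% = bacteria only wells and 100% = bacteria with antibiotic wells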", "settings": "hits give high values, concentration not given here", "values": [
      {"smiles": "CC(C)(CN1CCCCC1)NS(=O)(=O)c1ccc(Cl)cc1", "inhibition": "3.88% (inactive)"},
      {"smiles": "CN(C)/C=C(\\C#N)C(=O)Nc1ccc(F)cc1", "inhibition": "-3.02% (inactive)"},
      {"smiles": "O=C(COC(=O)CNC(=O)c1cccc([N+](=O)[O-])c1)Nc1cccc(S(=O)(=O)N2CCCC2)c1", "inhibition": "-1.39% (inactive)"},
      {"smiles": "C#CCOCCOCCOCCNc1nc(N2CCN(C(=O)C([C@@H](C)CC)n3cc(C(N)CO)nn3)CC2)nc(N2CCN(C(=O)C([C@@H](C)CC)n3cc(C(N)COC(=O)C(F)(F)F)nn3)CC2)n1", "note": "(some centres not stated)", "inhibition": "-11.1% (inactive)"},
      {"smiles": "CCOC(=O)NC(=O)c1cn(Nc2ncc(Cl)cc2C(F)(F)F)c(=O)[nH]c1=O", "inhibition": "-8.73% (inactive)"},
      {"smiles": "CCOC(=O)Cn1c2c(c(=N)c3c1CCC3)CCCC2", "inhibition": "-4.08% (inactive)"},
      {"smiles": "CCOC(=O)N1CCC(NC(=O)Cn2c3c(c(-c4ccccc4Cl)cc2=O)CCC3)CC1", "inhibition": "-2.35% (inactive)"},
      {"smiles": "CCNC(=S)N1CCC(c2nc3ccccc3s2)CC1", "inhibition": "-0.93% (inactive)"},
      {"smiles": "O=C(NCc1cccnc1)c1cccc(S(=O)(=O)N2CCOCC2)c1", "inhibition": "0.09% (inactive)"},
      {"smiles": "c1ccc2c(c1)CCc1c-2nc2ccccc2c1N1CCOCC1", "inhibition": "4.28% (inactive)"},
      {"smiles": "COc1ccc2c(-c3ccccc3)cc(N3CCOCC3)nc2c1", "inhibition": "-14.6% (inactive)"},
      {"smiles": "Cc1cccn2cc(-c3ccc(S(=O)(=O)N4CCCCC4)cc3)nc12", "inhibition": "0.16% (inactive)"},
      {"smiles": "c1ccc2c(N3CCCC3)nc(-c3ccncc3)nc2c1", "inhibition": "6.26% (inactive)"},
      {"smiles": "c1ccc2c(N3CCCCC3)nc(N3CCCC3)nc2c1", "inhibition": "-8.46% (inactive)"},
      {"smiles": "CC1CCN(c2nc(-c3ccccc3O)nc3ccccc23)CC1", "inhibition": "-2.32% (inactive)"},
      {"smiles": "Oc1ccccc1-c1nc(N2CCCC2)c2ccccc2n1", "inhibition": "-6.53% (inactive)"},
      {"smiles": "CN1CCN(c2nc(-c3ccncc3)nc3ccccc23)CC1", "inhibition": "3.8% (inactive)"},
      {"smiles": "c1ccc2c(c1)nc(N1CCCCC1)c1ccccc12", "inhibition": "12.2% (inactive)"},
      {"smiles": "CC1CCN(c2ncnc3ccccc23)CC1", "inhibition": "-8.39% (inactive)"},
      {"smiles": "c1ccc2c(c1)nc(N1CCCCCC1)c1ccccc12", "inhibition": "3.85% (inactive)"},
      {"smiles": "CC(C)(C)NS(=O)(=O)c1cc(C(=O)O)ccc1Cl", "inhibition": "-11.1% (inactive)"},
      {"smiles": "Cc1c(C#N)c(=O)c(-[n+]2ccccc2)c([S-])n1-c1ccc(Cl)cc1", "inhibition": "3.17% (inactive)"},
      {"smiles": "O=C(O)c1ccc(NC2=C(n3nnc4ccccc43)C(=O)c3ccccc3C2=O)cc1", "inhibition": "-3.22% (inactive)"},
      {"smiles": "Cc1cc([N+](=O)[O-])c(Cl)cc1NC(=O)C(C)C", "inhibition": "-3.38% (inactive)"},
      {"smiles": "O=C(O)c1ccc2c(c1)-c1nc3ccccc3n1C2=O", "inhibition": "-6.82% (inactive)"},
      {"smiles": "COc1ccc(-c2ccc3ccccc3n2)cc1OC", "inhibition": "12.8% (inactive)"},
      {"smiles": "Cc1ccc(C)c(NC(=S)N2CCN(Cc3ccccc3)CC2)c1", "inhibition": "-5.34% (inactive)"},
      {"smiles": "Cc1cc(C)cc(N(C(C)C(=O)N2CCCCC2)S(C)(=O)=O)c1", "note": "(configuration not stated)", "inhibition": "7.53% (inactive)"},
      {"smiles": "O=C(COc1ncnc2ccccc12)N1CCN(c2ccccc2)CC1", "inhibition": "5.1% (inactive)"},
      {"smiles": "COC(=O)c1ccc2ccccc2n1", "inhibition": "-11.4% (inactive)"},
      {"smiles": "NNC(=O)c1ccc2ccccc2n1", "inhibition": "27% (inactive)"},
      {"smiles": "CCOc1ccc(-n2cc(-c3ccccc3)c3c(=O)[nH]cnc32)cc1", "inhibition": "64.1% (inactive)"},
      {"smiles": "COc1ccc(-n2cc(-c3ccccc3)c3c(N4CCN(CCO)CC4)ncnc32)cc1", "inhibition": "0.66% (inactive)"},
      {"smiles": "O=P1(Oc2ccccc2)OCCCS1", "note": "(configuration not stated)", "inhibition": "12.1% (inactive)"},
      {"smiles": "COC(=O)CC(c1ccc(F)cc1)n1c(C)ccc1C", "note": "(configuration not stated)", "inhibition": "-0.04% (inactive)"},
      {"smiles": "Oc1ccccc1-c1nc(NCc2ccco2)c2ccccc2n1", "inhibition": "-6.38% (inactive)"},
      {"smiles": "c1cncc(-c2nc(NCc3ccco3)c3ccccc3n2)c1", "inhibition": "-4.8% (inactive)"},
      {"smiles": "Cc1ccccc1Nc1nc(NCc2ccco2)c2ccccc2n1", "inhibition": "1.73% (inactive)"},
      {"smiles": "Fc1ccccc1-c1nc(NCc2ccco2)c2ccccc2n1", "inhibition": "0.67% (inactive)"},
      {"smiles": "Oc1ccccc1-c1nc(NCC2CCCO2)c2ccccc2n1", "note": "(configuration not stated)", "inhibition": "9.18% (inactive)"},
      {"smiles": "c1ccc(CN2CCC(Nc3nc(-c4cccnc4)nc4ccccc34)CC2)cc1", "inhibition": "11.5% (inactive)"},
      {"smiles": "c1ccc(CN2CCC(Nc3ncnc4sccc34)CC2)cc1", "inhibition": "7.78% (inactive)"},
      {"smiles": "c1ccc(Nc2nc(NCC3CCCO3)c3ccccc3n2)cc1", "note": "(configuration not stated)", "inhibition": "2.76% (inactive)"},
      {"smiles": "CCCn1c(CN2CCN(c3cccc(Cl)c3)CC2)nc2c1c(=O)n(C)c(=O)n2C", "inhibition": "7.42% (inactive)"},
      {"smiles": "Cc1cc(C)nc(-n2ncc3c2CC(c2ccc(F)cc2)CC3=O)n1", "note": "(configuration not stated)", "inhibition": "-3.92% (inactive)"},
      {"smiles": "CCCN1CCN(C(=O)Cn2c(=O)oc3cc(S(=O)(=O)NCc4ccccc4)ccc32)CC1", "inhibition": "0.47% (inactive)"},
      {"smiles": "O=C1CCC/C1=c1\\s/c(=C\\c2cccnc2)c(=O)n1-c1ccccc1", "inhibition": "-3.57% (inactive)"},
      {"smiles": "CCCCCCCCC(=O)NNC(=O)c1c(O)c2ccccc2n(CCC)c1=O", "inhibition": "1.3% (inactive)"},
      {"smiles": "CCOC(=O)c1sc2nc(CC(=O)OC)nc(NCc3ccc(F)cc3)c2c1C", "inhibition": "-2.66% (inactive)"},
      {"smiles": "CC(NC(=O)c1cccc(N2CCCC2=O)c1)c1ccc2c(c1)OCCO2", "note": "(configuration not stated)", "inhibition": "-0.45% (inactive)"},
      {"smiles": "COCC(N)(c1ccccc1)c1nc2ccccc2n1C", "note": "(configuration not stated)", "inhibition": "-3.7% (inactive)"},
      {"smiles": "Cn1c(Cc2ccccc2)nnc1SCC(=O)N1CCCCC1", "inhibition": "-3.96% (inactive)"},
      {"smiles": "CCOC(=O)c1sc2nc(C)c3c(c2c1N)CC(C)(C)OC3", "inhibition": "-1.95% (inactive)"},
      {"smiles": "N#CCCN(C(=O)COC(=O)C1CCN(S(=O)(=O)c2cccs2)CC1)c1ccccc1", "inhibition": "3.1% (inactive)"},
      {"smiles": "CCOC(=O)C1C(=O)NC(c2ccccc2)=NC1c1ccc(O)c(OC)c1", "note": "(configuration not stated)", "inhibition": "2.45% (inactive)"},
      {"smiles": "CC(C)(C)C(=O)O/N=C(\\N)Cc1ccc(-c2csnn2)cc1", "inhibition": "-5.08% (inactive)"},
      {"smiles": "c1csc(CNc2nc(-c3cccs3)nc3ccccc23)c1", "inhibition": "9.19% (inactive)"},
      {"smiles": "c1ccc(CNc2nc(-c3cccs3)nc3ccccc23)cc1", "inhibition": "13.4% (inactive)"},
      {"smiles": "Clc1cccc(-c2nc(NCc3cccnc3)c3ccccc3n2)c1", "inhibition": "74.3% (inactive)"},
      {"smiles": "c1ccc(-c2nc(NCc3cccnc3)c3ccccc3n2)cc1", "inhibition": "7.56% (inactive)"},
      {"smiles": "CCC(C)NC(=O)CN(c1cc(C)ccc1OC)S(C)(=O)=O", "note": "(configuration not stated)", "inhibition": "-5.3% (inactive)"},
      {"smiles": "CCOc1ccc(-c2nnc(N3CCCCC3)c3ccccc23)cc1", "inhibition": "-1.05% (inactive)"}
    ]}
  ]
}
